Only some compounds are listed: those with a hit (about 0.63% of all), similar ones and a draw of the others.
GAA glycogen – alters human alpha-glucosidase cleavage of glycogen. recombinant GAA, glycogen substrate, Amplex Red glucose oxidase fluorescence. Potency, µM (series often up to 76.4 µM), without a hit: at the highest dose activity change, negative = inhibition, hits mostly inhibitors. 300,000 compounds, 0.38% hits. AID 2100;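 also: 0% = full enzyme reaction and -100% = no-enzyme basal signal; the screen sought inhibitors and activators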
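Recombinant human enzyme (4 nM); glycogen substrate; 37 C, 40 min, pH 5.0. Readout: coupled glucose oxidase/Amplex Red fluorescence.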
aGlu spleen mod – inhibitors or activators of human alpha-glucosidase in spleen homogenate | P10253 | 240,000 compounds, 0.006% hits | human spleen homogenate, 4-MU-alpha-glucoside fluorescence | Potency, µM (highest dose often 79.9 µM), without a hit: at the highest dose activity change, negative = inhibition, actives largely listed as inhibitors;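 also: 0% = enzyme with vehicle and -100% = no enzyme basal signal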
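Compounds were titrated against alpha-glucosidase in spleen homogenate at pH 5.0, with 1 mM 4-methylumbelliferyl substrate for 40 min at 37 C. Reactions were quenched with pH 10 NaOH/glycine and fluorescence measured.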
PKM2 act – increases activity of human pyruvate kinase M2. Potency, µM (highest dose often 57.5 µM), inactives show top-dose activation, hits mostly activators. 260,000 compounds, 0.34% hits. purified PKM2, Kinase-Glo ATP luminescence, activation; response scale: 0% is enzyme alone, no compound; also: nearly all actives have a fitted effect of over 55% in size
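ATP formation by purified human PK-M2, quantified via coupled luciferase luminescence after 1 h at room temperature with 0.1 mM ADP and 0.5 mM PEP final.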
GAA inhib – blocks human lysosomal alpha-glucosidase. Potency, µM (highest dose often 76.9 µM), for inactives: at the highest dose activity change, negative = inhibition, usual class: inhibitors. purified human GAA, 4-MU-alpha-glucoside fluorescence. 200,000 compounds, 0.005% hits. P10253;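 also: plate controls were uninhibited enzyme wells for no effect and no-enzyme background for full effect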
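Human alpha-glucosidase, 4 nM, pre-mixed with test compounds before 400 uM 4-methylumbelliferyl substrate; 20 min room temperature at pH 5.0. Fluorescence read after pH 10 stop; AC50 values from Hill-equation fits.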
GALK inhibitor – blocks human galactokinase activity. P51570. Purified GALK, Kinase-Glo residual ATP luminescence. Potency, µM (highest dose often 57.5 µM), inactives show top-dose activity change, negative = inhibition, most hits filed as inhibitors. 270,000 compounds, 0.007% hits
Target sequence (P51570 whole entry, looked up): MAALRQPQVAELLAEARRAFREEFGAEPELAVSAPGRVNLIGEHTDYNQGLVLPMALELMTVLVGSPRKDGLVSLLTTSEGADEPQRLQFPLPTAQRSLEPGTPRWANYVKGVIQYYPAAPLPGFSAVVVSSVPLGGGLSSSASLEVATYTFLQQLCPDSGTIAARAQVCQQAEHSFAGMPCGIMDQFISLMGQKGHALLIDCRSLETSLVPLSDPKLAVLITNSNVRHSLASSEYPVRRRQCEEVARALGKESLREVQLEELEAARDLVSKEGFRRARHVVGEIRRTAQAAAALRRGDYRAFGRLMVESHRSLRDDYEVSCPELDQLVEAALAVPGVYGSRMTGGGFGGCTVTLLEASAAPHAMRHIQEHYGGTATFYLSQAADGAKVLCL
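5 nM enzyme, 35 uM ATP, 100 uM galactose, 20 mM HEPES pH8.0, 5 mM MgCl2; 1 h RT; residual ATP by Kinase-Glo Plus luminescence, qHTS format.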
Active calls of the source: *; ? = inconclusive; nt = no result given; [ ] = remark or other dose. Calls follow the shape of the dose curve; as a rule, active = well fitted curve in the direction sought with a large enough effect; inconclusive = small, poorly fitted or top-dose-only effect, or another doubt; inactive = no such curve, though single readings can be large; an effect the other way counts as inactive or inconclusive. Unless noted, % is scaled to controls: 0 for no effect and ±100 for the full control effect; potency is read from the fitted curve at half-maximal effect.

SMILES | GAA glycogen | aGlu spleen mod | PKM2 act | GAA inhib | GALK inhibitor
COC(=O)c1cc(C(=O)c2ccc(C(C)(C)C)cc2)c[nH]1 | 19% | -1% | 1% | ? | -1%
CCCN1CCC(=O)N(C(CSc2ccc(Br)cc2)CC(C)C)CC1 (centres undefined) | nt | 3% | nt | nt | nt
O=C(c1ccncc1)c1ccc(N2CCN(C3CC(=O)N(Cc4cccs4)C3=O)CC2)cc1 (centres undefined) | -7% | -5% | 0% | 1% | 0%
CCN(CC)c1ccc(NC(=S)NC(=O)c2cccs2)cc1 | 14µM* | 5% | -5% | 7% | 4%
O=C(Nn1cnnc1)C(c1ccccc1)c1ccccc1 | -7% | 1% | 32µM* | 1% | 0%
O=c1[nH]cc(O)c(=O)[nH]1 | 5µM* | 5% | 4% | -1% | nt
COc1ccc(CCNC(=O)c2ccc(Cn3c(=O)c4cccn4c4cccnc43)cc2)cc1OC | -5%[76.3 µM] | nt | nt | nt | nt
CCCN1C(=O)S/C(=C\c2ccc(N3CCOCC3)o2)C1=O | -9% | -5% | 3.5µM* | -5% | 8%
Cc1cc(C)c2nc(SCC(=O)Nc3cc(C)on3)c(C)cc2c1 | 4% | nt | nt | nt | -1%
CCNc1nc(NCC)nc(N(C)N)n1 | 35µM* | 1% | 1% | -2% | -3%
O=C(CCCc1nc2ccccc2s1)N1CCN(S(=O)(=O)c2cccs2)CC1 | -2% | -11% | 4.5µM* | ? | 0%
CS(=O)(=O)CC[C@@H](C(=O)NCCc1ccccc1)N1Cc2ccccc2C1=O | 12%[76.3 µM] | nt | nt | nt | nt
CN1CCN(C(=O)Nc2cccc(Cl)c2)c2cccnc21 | 4.5µM* | nt | nt | nt | nt
COCCNS(=O)(=O)c1ccc2c(c1)C(=NO)c1cc(S(=O)(=O)NCCOC)ccc1-2 | -17% | -2% | 10µM* | nt | -3%
Cc1ccc(NS(=O)(=O)c2ccc3c(c2)oc(=O)n3C)cc1F | -26% | 6% | 4.5µM* | -13% | 2%
Cc1ccc2cc(CN(Cc3ccco3)C(=O)NCc3ccccc3)c(=O)[nH]c2c1C | -9% | -1% | -3% | -8% | -2%
Nc1ccc2c(c1)C(=O)C(=O)c1ccccc1-2 | 8% | 2% | -3% | 2% | 6.3µM*
COc1ccc(/C=C\c2onc(C)c2S(=O)(=O)N2CCC(C(=O)Nc3cccc(OC)c3)CC2)cc1 | -1%[76.3 µM] | nt | nt | nt | nt
Nc1n[nH]c(-c2ccc(Br)cc2)c1Cl | 13µM* | ? | 2% | ? | 0%
Cc1ccc(Nc2c(N)c(=O)oc3ccccc23)cc1 | 20µM* | 0% | 0% | -14% | 0%
CCOc1ccc(C(=O)N2CCN(c3cccc(Cl)c3)CC2)cc1 | 1% | 2% | 15% | -8% | -1%
CC(=O)c1ccc(N2CCOCC2)cc1O | nt | 2% | nt | nt | nt
O=C(CC1NCCNC1=O)Nc1ccccc1F (centres undefined) | 0%[76.3 µM] | nt | nt | nt | nt
Cc1cc(SCc2ccccc2F)nc(=O)[nH]1 | nt | nt | 16µM* | nt | 6%
FC(F)(F)c1cccc(NC(=S)NCc2ccccn2)c1 | -3% | 4% | 3% | 4% | 1%
O=C1OC(N2C(=O)CC[C@H]2C(=O)Nc2ccc(F)c(F)c2)c2ccccc21 (some centres undefined) | -23%[76.3 µM] | nt | -1% | nt | nt
CCc1nc(NCCc2ccccn2)c2nnn(Cc3ccccc3F)c2n1 | 2% | 3% | 25µM* | -17% | 5%
Nc1cc(Cl)c(N)c(Cl)c1 | nt | -7% | nt | nt | nt
Cc1c2c(c(O)c3c(O)cccc13)C(=O)O[C@H]2C1C(N(C)C)C(O)=C(C(N)=O)C(=O)[C@H]1O (some centres undefined) | nt | 4% | nt | nt | nt
Cc1c(N=Cc2ccc[nH]2)c(=O)n(-c2ccccc2)n1C | 22µM* | 2% | 17% | 1% | 2%

Source: PubChem (National Center for Advancing Translational Sciences (NCATS))
